Data as given in PubChem BioAssay (Tox21).
Results filed as inconclusive are left out. Calls of active or inactive are those of the source. Unless noted, the call rests on the fitted dose curve.

Experiments:
[1] = biological target: Gonadotropin-releasing hormone receptor (Homo sapiens) (UniProt P30968); experiment: Human gonadotropin-releasing hormone receptor (GnRHR) small molecule agonists, calcium flux assay in GnRHR-HEK293 cells (AID 1920063); further: nearly all actives have a fitted effect of over 35% in size
Sequence of Gonadotropin-releasing hormone receptor (Homo sapiens) (P30968 whole entry, looked up): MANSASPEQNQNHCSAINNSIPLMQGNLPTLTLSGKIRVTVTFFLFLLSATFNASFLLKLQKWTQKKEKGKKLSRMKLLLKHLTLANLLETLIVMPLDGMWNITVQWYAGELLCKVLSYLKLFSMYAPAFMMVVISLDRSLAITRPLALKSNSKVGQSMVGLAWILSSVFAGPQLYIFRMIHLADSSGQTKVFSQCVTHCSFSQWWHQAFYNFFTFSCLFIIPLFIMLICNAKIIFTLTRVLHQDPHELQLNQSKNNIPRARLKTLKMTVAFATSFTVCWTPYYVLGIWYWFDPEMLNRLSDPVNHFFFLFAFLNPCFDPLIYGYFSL
Summary of the method: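 Fluorescence kinetics (480 nm excitation, 540 nm emission; 3 min, 1 s steps) report calcium mobilisation in human GnRHR-HEK293 cells in agonist mode. Dye incubation: 1 h, 37 C.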

[2] = biological target: KiSS-1 receptor (Homo sapiens) (UniProt Q969F8); experiment: Human kisspeptin (KISS1R) small molecule agonists, calcium flux assay in KISS1R-HEK293 cells (AID 1920064; active means well fitted activation curve with a large enough effect in the repeat runs)
Sequence of KiSS-1 receptor (Homo sapiens) (Q969F8 whole entry, looked up): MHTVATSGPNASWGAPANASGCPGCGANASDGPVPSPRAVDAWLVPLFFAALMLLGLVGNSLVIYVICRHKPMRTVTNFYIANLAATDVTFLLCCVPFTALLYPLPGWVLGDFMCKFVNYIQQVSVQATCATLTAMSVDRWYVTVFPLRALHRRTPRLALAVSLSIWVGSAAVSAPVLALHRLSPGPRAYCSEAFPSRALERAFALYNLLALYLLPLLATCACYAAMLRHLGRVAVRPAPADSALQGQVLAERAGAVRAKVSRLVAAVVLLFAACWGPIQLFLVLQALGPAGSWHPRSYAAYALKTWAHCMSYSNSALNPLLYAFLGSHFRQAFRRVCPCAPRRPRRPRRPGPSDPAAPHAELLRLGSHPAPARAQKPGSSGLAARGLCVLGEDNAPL
Summary of the method: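 Measures KISS1R agonism through calcium-sensitive dye fluorescence in stably transfected HEK293 cells, read for 3 min after pin-tool compound delivery; 15-point titrations in triplicate.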

[3] = G protein-coupled receptor (GPCR) small molecule agonists, calcium flux assay: HEK293 wild type cell line counter screen (AID 1920065)
Summary of the method: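 Readout: fluorescence at 480 nm excitation/540 nm emission, sampled at 1 s intervals for 3 min. Cells had been cultured 18 h, then dye-loaded 1 h at 37 C before compound or ATP addition.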

[4] = p53 small molecule agonists, cell-based qHTS assay: qHTS cell viability counter screen (AID 1963581); further: nearly all actives have a fitted effect of over 45% in size
Summary of the method: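 In the same plates used for the p53 bla reporter, HCT-116 cells given compounds for 16 h at 37 C received CellTiter-Glo; luminescence was recorded 30 min later at room temperature.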

[5] = p53 small molecule agonists, cell-based qHTS assay (AID 1963582; active means well fitted activation curve with a large enough effect in the signal ratio in the repeat runs, not every such curve was filed as active; the % refers to the signal ratio; further: potency means the concentration at half of the fitted maximal effect)
Summary of the method: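 Compounds are pin-transferred in DMSO onto p53RE-bla cells and incubated 16 h at 37 C. The B/G FRET beta-lactamase substrate is then applied for 2 h at RT and fluorescence recorded.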

[6] = biological target: Beta-2 adrenergic receptor (Homo sapiens) (UniProt P07550); experiment: Adrenergic beta2 receptor (ADRB2) small molecule agonists, cell-based qHTS assay (AID 1963593);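 further: CHO cells stably overexpressing human ADRB2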
Sequence of Beta-2 adrenergic receptor (Homo sapiens) (P07550 whole entry, looked up): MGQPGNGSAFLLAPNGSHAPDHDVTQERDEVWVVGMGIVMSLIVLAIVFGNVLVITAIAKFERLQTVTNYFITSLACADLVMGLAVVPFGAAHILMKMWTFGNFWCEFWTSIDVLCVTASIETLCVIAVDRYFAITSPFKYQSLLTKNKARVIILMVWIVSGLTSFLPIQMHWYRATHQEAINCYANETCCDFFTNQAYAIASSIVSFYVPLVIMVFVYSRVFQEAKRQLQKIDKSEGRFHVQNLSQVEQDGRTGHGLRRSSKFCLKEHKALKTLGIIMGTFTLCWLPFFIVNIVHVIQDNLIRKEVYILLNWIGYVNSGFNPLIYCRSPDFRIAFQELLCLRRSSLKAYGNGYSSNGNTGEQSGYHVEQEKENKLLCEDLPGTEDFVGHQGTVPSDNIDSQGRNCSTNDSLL
Summary of the method: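 CHO cells stably over-expressing ADRB2 were plated overnight at 37C, then dosed with compounds plus a stimulation mix containing 100uM IBMX and 25uM Ro-20-1724 for 0.5hr at room temperature. cAMP was measured by HTRF competition, 1hr.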

[7] = biological target: D(2) dopamine receptor (Homo sapiens) (UniProt P14416); experiment: Dopamine D2 receptor (DRD2) small molecule antagonists, cell-based qHTS assay (AID 1963595; active means well fitted inhibition curve with a large enough effect in the signal ratio in the repeat runs, with a control signal flat; the % refers to the signal ratio; further: potency means the concentration at half of the fitted maximal effect)
Sequence of D(2) dopamine receptor (Homo sapiens) (P14416 whole entry, looked up): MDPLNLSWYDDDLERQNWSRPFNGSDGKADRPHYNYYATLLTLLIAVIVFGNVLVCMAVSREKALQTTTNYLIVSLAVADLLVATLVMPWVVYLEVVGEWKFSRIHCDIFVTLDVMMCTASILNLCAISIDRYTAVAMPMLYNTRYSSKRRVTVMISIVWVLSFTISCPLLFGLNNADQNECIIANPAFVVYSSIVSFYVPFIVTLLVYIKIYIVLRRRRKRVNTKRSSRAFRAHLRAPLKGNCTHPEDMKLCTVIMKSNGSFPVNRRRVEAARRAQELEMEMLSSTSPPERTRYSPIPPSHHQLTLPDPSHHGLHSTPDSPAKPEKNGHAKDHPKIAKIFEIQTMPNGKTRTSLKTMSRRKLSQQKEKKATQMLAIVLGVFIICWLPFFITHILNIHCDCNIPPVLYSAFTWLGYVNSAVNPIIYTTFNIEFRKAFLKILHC
Summary of the method: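 Antagonism was scored as restored cAMP in HEK293-DRD2 cells. These cells were stimulated with 200 nM NKH477 and 12 nM quinpirole for 30 min at room temperature, in the presence of 0.1 mM Ro20-1724.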

[8] = p53 small molecule agonists, cell-based qHTS assay with rat liver microsomes (AID 1963578)
Summary of the method: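 With rat liver microsomes and NADPH present (0.5 mg/mL final each), p53RE-bla cells are treated with compound for 16 h at 37 C. LiveBLAzer detection mixture is then applied for 2 h at room temperature in the dark.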

[9] = p53 small molecule agonists, cell-based qHTS assay with human liver microsomes: qHTS cell viability counter screen (AID 1963579); further: nearly all actives have a fitted effect of over 45% in size; further: potency means the concentration at half of the fitted maximal effect
Summary of the method: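 In this multiplexed counter screen, the reporter plates were subsequently treated with CellTiter-Glo so that cell viability, reflected by luminescence, could be recorded for p53RE-bla cells dosed 16 h with compounds under microsomal activation (HLM and NADPH).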

[10] = biological target: D(2) dopamine receptor (Homo sapiens) (UniProt P14416); experiment: Dopamine D2 receptor (DRD2) small molecule agonists, cell-based qHTS assay (AID 1963594); further: nearly all actives have a fitted effect of over 35% in size
Summary of the method: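 HEK293 cells stably expressing DRD2 were cultured 24 h at 37 C, then given Ro20-1724 (0.1 mM final) and compounds for 10 min at room temperature. NKH477 (200nM) was then added for 30 min. cAMP was read by HTRF.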

[11] = p53 small molecule agonists, cell-based qHTS assay with human liver microsomes (AID 1963577);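 further: p53 response element beta-lactamase reporter cells with liver microsomes plus NADPH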
Summary of the method: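 16 h, 37 C exposure of p53RE-bla cells to compounds with human liver microsomes and NADPH (0.5 mg/mL final each); detection via LiveBLAzer mixture, 2 h dark at room temperature.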

[12] = p53 small molecule agonists, cell-based qHTS assay with rat liver microsomes: qHTS cell viability counter screen (AID 1963580); further: nearly all actives have a fitted effect of over 45% in size
Summary of the method: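 In HCT-116 cells carrying a p53 response element-bla reporter, compounds were metabolically activated in situ by rat liver microsomes with NADPH over 16 h. Cell ATP content then served as the cytotoxicity measure.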

[13] = biological target: 5-hydroxytryptamine receptor 2A (Homo sapiens) (UniProt P28223); experiment: 5-hydroxytryptamine receptor 2A (HTR2A) small molecule antagonists, cell-based qHTS assay (AID 1963586); further: nearly all actives have a fitted effect of over 45% in size; further: potency means the concentration at half of the fitted maximal effect
Sequence of 5-hydroxytryptamine receptor 2A (Homo sapiens) (P28223 whole entry, looked up): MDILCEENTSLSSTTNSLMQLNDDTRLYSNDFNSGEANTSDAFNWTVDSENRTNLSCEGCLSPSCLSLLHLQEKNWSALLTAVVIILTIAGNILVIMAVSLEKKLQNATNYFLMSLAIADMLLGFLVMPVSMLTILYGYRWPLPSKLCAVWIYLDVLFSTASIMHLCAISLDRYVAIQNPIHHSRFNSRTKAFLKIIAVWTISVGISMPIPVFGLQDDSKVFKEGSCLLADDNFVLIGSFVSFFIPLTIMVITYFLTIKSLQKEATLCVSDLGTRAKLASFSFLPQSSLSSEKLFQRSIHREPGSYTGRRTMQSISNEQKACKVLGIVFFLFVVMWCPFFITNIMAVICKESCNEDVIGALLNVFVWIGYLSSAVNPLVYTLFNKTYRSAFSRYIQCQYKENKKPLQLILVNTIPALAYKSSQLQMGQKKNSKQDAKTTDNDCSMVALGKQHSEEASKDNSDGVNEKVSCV
Summary of the method: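 Antagonist-mode intracellular calcium assay: DOI (4 nM) added after 5 min compound pre-incubation at room temperature to dye-loaded HTR2A-CHO cells. Fluorescence followed for 3 min, sampled every second.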

[14] = biological target: 5-hydroxytryptamine receptor 2A (Homo sapiens) (UniProt P28223); experiment: 5-hydroxytryptamine receptor 2A (HTR2A) small molecule agonists, cell-based qHTS assay (AID 1963587); further: nearly all actives have a fitted effect of over 30% in size; further: potency means the concentration at half of the fitted maximal effect
Summary of the method: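 HTR2A-CHO cells, plated 18 h at 37 C/5% CO2, dye-loaded 1 h at 37 C; compounds in DMSO added by pin tool (agonist mode). Intracellular calcium flux read as kinetic fluorescence on FDSS over 2 min at 1 s intervals.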

[15] = biological target: Muscarinic acetylcholine receptor M1 (Homo sapiens) (UniProt P11229); experiment: Cholinergic receptor muscarinic 1 (CHRM1) small molecule antagonists, cell-based qHTS assay (AID 1963588); further: nearly all actives have a fitted effect of over 40% in size; further: potency means the concentration at half of the fitted maximal effect
Sequence of Muscarinic acetylcholine receptor M1 (Homo sapiens) (P11229 whole entry, looked up): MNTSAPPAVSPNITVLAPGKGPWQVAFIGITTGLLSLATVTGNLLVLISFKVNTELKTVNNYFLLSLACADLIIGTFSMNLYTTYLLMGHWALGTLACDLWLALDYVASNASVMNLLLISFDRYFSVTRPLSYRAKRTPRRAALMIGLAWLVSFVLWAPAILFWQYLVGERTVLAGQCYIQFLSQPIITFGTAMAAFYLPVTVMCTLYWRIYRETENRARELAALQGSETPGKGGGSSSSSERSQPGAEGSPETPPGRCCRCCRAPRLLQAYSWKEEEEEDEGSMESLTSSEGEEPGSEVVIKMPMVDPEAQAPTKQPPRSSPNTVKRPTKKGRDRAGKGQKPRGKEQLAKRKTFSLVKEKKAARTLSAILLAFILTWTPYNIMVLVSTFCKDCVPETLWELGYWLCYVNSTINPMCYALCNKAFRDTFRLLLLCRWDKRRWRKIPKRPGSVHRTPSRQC
Summary of the method: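 CHRM1-CHO calcium-flux assay, antagonist mode. Cells were seeded 18 h, dye-loaded 1 h at 37 C and given compound for 5 min at RT, then acetylcholine was added at 50nM. FDSS fluorescence was read 3 min; 15 concentrations, three runs.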

[16] = biological target: Muscarinic acetylcholine receptor M1 (Homo sapiens) (UniProt P11229); experiment: Cholinergic receptor muscarinic 1 (CHRM1) small molecule agonists, cell-based qHTS assay (AID 1963589); further: nearly all actives have a fitted effect of over 35% in size
Summary of the method: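 Each compound was tested at 15 concentrations across three independent runs on dye-loaded CHO cells stably expressing human CHRM1, reading intracellular calcium fluorescence kinetically at 1 sec intervals.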

[17] = biological target: Beta-2 adrenergic receptor (Homo sapiens) (UniProt P07550); experiment: Adrenergic beta2 receptor (ADRB2) small molecule antagonists, cell-based qHTS assay (AID 1963592); further: series mostly up to about 92 µM; nearly all actives have a fitted effect of over 50% in size
Summary of the method: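 Cells (CHO, stable ADRB2 overexpression) incubated 18-20hr at 37C; compounds added from DMSO; agonist mix (1nM isoproterenol, 100uM IBMX, 25uM Ro-20-1724) added; 0.5hr RT; d2-cAMP and anti-cAMP-cryptate added; 1hr RT; 665/615 nm read.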

[18] = cAMP Responsive Elements (CRE) small molecule antagonists, cell-based qHTS assay (AID 1963591; active means well fitted inhibition curve with a large enough effect in the signal ratio in the repeat runs, not every such curve was filed as active; the % refers to the signal ratio; further: potency means the concentration at half of the fitted maximal effect)
Summary of the method: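 Inhibition of NKH477-driven (0.25 uM final) CRE-beta-lactamase signal in HEK293T cells, 3 h compound exposure at 37 °C, detected by FRET substrate fluorescence.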

[19] = cAMP Responsive Elements (CRE) small molecule agonists, cell-based qHTS assay (AID 1963590)
Summary of the method: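 Cell line: CRE-bla HEK 293T; medium DMEM/10% dialyzed FBS/0.1 mM NEAA/1 mM pyruvate/25 mM HEPES; 3 h compound exposure; beta-lactamase FRET readout after 2 h substrate loading at RT.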

Measured: Potency

CCCCc1oc2ccccc2c1C(=O)c1cc(I)c(OCCN(CC)CC)c(I)c1
inactive: [1] | [2] | [3] | [4] | [5] | [6] | [7]

CC(C)(C)c1csc(-c2cc3cc(OCc4ccccc4CC(=O)O)ccc3o2)n1
inactive: [2] | [3] | [8] | [10] | [7]
active: [9] 45.8 µM

CCCCC[C@H](O)/C=C/[C@H]1[C@H](O)CC(=O)[C@@H]1C/C=C\CCCC(=O)O
inactive: [2] | [3] | [11] | [8] | [12] | [13] | [14] | [15] | [16] | [17]
active: [7] 0.0075 µM

O=C(c1ccccc1)c1cc(Cl)ccc1O
active: [15] 20 µM | [18] 41.1 µM
inactive: [1] | [3] | [11] | [8] | [12] | [4] | [5] | [13] | [16] | [17] | [10] | [7]

Cc1c(C)n(Cc2ccccc2)c2ccc(C(=O)OCCN(C)C)cc12
active: [13] 16.3 µM | [7] 33.5 µM
inactive: [1] | [11] | [8] | [9] | [4] | [15] | [16] | [19] | [17] | [10]

COC(=O)[C@H]1[C@H]2C[C@@H]3c4[nH]c5cc(OC)ccc5c4CCN3C[C@H]2C[C@@H](OC(=O)/C=C/c2ccc(O)c(OC)c2)[C@@H]1OC
active: [14] 19 µM
inactive: [2] | [8] | [9] | [12] | [4] | [13] | [15] | [10]

CN1[C@@H]2CC(OC(=O)[C@H](CO)c3ccccc3)C[C@H]1[C@@H]1O[C@@H]12 (stereo not given in full)
inactive: [3] | [4] | [5] | [13] | [16] | [19] | [18] | [17] | [6] | [10] | [7]

O=S(c1cc(Cl)cc(Cl)c1O)c1cc(Cl)cc(Cl)c1O
active: [5] 17.8 µM
inactive: [2] | [3] | [11] | [8] | [9] | [15] | [16] | [18] | [17] | [10] | [7]

CNCC[C@H](Oc1cccc2ccccc12)c1cccs1
inactive: [2] | [3] | [11] | [8] | [9] | [12] | [4] | [19] | [18] | [7]

Nc1cccnc1N
inactive: [2] | [3] | [11] | [8] | [9] | [12] | [4] | [5] | [14] | [16] | [19] | [18] | [10]
